# Measured values from PubChem BioAssay (EPA / NIEHS).
# “And” between values parts separate entries of the source, which are not always exact repeats. Equal entries are not always repeated. Results filed as inconclusive are left out. A structure can be active in one record and inactive in another. The source made the active and inactive calls. How the source made its calls, unless noted: active means hit-call score of the fitted dose curve at least 0.9, where 1 is the maximum; inconclusive means response in the unintended direction; inactive means score below 0.9.
# Assays:
# [1] = biological target: Nuclear receptor subfamily 1 group I member 2 (Homo sapiens) (UniProt O75469); test: NVS_NR_hPXR: NovaScreen (NVS) Nuclear Receptor Binding Assay for human Pregnane X Receptor (PXR) (AID 2283365);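 further: a drop in FRET signal versus DMSO baseline means the compound binds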
# Sequence of Nuclear receptor subfamily 1 group I member 2 (Homo sapiens) (O75469 whole entry, looked up): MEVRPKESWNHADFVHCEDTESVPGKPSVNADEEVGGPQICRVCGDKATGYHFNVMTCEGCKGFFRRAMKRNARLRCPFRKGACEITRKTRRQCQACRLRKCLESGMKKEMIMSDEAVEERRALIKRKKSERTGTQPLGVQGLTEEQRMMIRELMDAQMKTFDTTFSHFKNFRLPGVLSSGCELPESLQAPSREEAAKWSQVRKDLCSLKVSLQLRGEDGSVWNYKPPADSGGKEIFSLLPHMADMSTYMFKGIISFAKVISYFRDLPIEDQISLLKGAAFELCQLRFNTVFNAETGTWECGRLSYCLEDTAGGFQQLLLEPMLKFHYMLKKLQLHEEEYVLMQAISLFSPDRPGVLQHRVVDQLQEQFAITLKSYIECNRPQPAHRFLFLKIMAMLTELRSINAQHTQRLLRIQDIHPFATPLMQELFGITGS
# Summary of the method: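 Binding was measured by time-resolved fluorescence resonance energy transfer after a 2 h exposure of extracted human PXR protein without cells. Compounds were first tested at 25 uM in duplicate, with concentration series for actives; DMSO defined baseline.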
# [2] = biological target: Estrogen receptor beta (Homo sapiens) (UniProt Q92731); test: OT_ER_ERbERb_1440: Odyssey Thera (OT) 24-hour HEK293T Protein-Complementation Assay for Estrogen Receptor-beta/-beta Homodimer (AID 2283380);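 further: fluorescence gain from ER beta LBD homodimer complementation read by laser scanning cytometry; scored as signal increase over DMSO baseline for both agonists and antagonists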
# Sequence of Estrogen receptor beta (Homo sapiens) (Q92731 whole entry, looked up, the tested form may be a part): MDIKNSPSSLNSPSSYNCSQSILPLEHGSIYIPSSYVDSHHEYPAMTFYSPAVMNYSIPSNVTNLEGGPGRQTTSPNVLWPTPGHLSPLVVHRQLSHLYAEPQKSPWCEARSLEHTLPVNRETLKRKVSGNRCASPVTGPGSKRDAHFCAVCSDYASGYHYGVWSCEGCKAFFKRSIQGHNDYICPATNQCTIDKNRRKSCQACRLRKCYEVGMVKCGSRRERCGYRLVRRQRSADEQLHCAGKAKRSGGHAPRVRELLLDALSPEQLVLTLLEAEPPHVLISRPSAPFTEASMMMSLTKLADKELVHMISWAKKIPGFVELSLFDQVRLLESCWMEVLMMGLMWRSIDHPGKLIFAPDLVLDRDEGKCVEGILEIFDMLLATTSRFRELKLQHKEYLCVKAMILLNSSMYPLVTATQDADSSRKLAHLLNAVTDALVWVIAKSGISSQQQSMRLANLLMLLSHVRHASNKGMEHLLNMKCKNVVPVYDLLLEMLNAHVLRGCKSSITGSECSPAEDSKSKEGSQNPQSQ
# Summary of the method: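 Fluorescence increase, nuclear for agonists or whole-cell for antagonists, relative to DMSO vehicle, quantified by laser scanning cytometer after fixation and Draq5 staining. Readout from 24 h treatment of HEK293T cells carrying complementation-paired ER beta LBD (aa 310-547).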
# [3] = biological target: Estrogen receptor (Homo sapiens) (UniProt P03372); test: OT_ERa_GFPERaERE_0480: Odyssey Thera (OT) 8-hour HeLa Transcription Induction Assay for Estrogen Receptor (AID 2283381; active means hit-call score of the fitted dose curve at least 0.9, where 1 is the maximum; inactive means score below 0.9)
# Sequence of Estrogen receptor (Homo sapiens) (P03372 whole entry, looked up): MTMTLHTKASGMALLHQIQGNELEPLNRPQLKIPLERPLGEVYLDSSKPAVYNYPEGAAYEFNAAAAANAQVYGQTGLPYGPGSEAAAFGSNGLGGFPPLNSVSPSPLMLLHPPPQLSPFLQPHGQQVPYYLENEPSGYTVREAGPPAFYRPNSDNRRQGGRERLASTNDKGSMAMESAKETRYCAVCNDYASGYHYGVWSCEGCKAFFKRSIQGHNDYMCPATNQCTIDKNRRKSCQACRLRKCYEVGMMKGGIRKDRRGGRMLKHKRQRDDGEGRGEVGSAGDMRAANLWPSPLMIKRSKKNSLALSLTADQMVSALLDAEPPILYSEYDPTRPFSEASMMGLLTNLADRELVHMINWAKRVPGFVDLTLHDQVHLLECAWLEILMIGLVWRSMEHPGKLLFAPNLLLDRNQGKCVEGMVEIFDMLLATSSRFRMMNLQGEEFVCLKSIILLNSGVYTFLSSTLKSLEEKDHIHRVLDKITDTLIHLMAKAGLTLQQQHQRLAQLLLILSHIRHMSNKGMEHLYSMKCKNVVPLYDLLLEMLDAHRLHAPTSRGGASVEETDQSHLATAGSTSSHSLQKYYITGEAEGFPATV
# Summary of the method: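 Fluorescence microscopy with high-content image analysis measures ERE-driven GFP induction in HeLa cells at 8 h post-dose. Increases fitted against DMSO baseline.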
# [4] = biological target: Estrogen receptor (Homo sapiens) (UniProt P03372); test: OT_ERa_GFPERaERE_0120: Odyssey Thera (OT) 2-hour HeLa Transcription Induction Assay for Estrogen Receptor (AID 2283382)
# Summary of the method: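 Fluorescence-microscopy images of the GFP-ERα/ERE reporter, scored by high-content image algorithms, give the readout. HeLa exposure lasted 2 h, and only signal increase over DMSO was fitted.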
# [5] = biological target: Bile acid receptor (Homo sapiens) (UniProt Q96RI1); test: OT_FXR_FXRSRC1_1440: Odyssey Thera (OT) 24-hour HEK293T Protein-Complementation Assay for Farnesoid X receptor/SRC-1 Co-activator (AID 2283384)
# Sequence of Bile acid receptor (Homo sapiens) (Q96RI1 whole entry, looked up, the tested form may be a part): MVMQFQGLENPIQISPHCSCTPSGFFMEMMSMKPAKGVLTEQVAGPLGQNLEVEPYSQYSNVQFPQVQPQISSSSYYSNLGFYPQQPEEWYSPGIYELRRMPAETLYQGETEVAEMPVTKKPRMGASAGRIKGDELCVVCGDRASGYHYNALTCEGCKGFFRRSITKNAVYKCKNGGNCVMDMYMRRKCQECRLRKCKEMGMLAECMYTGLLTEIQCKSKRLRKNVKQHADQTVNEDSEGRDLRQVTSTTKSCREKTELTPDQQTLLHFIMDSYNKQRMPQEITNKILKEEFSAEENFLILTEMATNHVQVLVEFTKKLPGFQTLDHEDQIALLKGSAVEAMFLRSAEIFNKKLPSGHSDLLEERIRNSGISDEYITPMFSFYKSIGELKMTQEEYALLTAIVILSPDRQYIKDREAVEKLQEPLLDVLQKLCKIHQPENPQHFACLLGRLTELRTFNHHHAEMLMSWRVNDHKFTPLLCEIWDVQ
# Summary of the method: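 Protein-fragment complementation: FXR and SRC-1 fused to reporter fragments that reassemble on interaction, read by fluorescence intensity. Human HEK293T cells measured 24 h post-dose; positive-direction fit versus DMSO.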
# [6] = biological target: Retinoic acid receptor RXR-alpha (Homo sapiens) (UniProt P19793); test: OT_NURR1_NURR1RXRa_1440: Odyssey Thera (OT) 24-hour HEK293T Protein Complementation Assay for Nurr1/retinoid X receptor (RXR) (AID 2283386)
# Sequence of Retinoic acid receptor RXR-alpha (Homo sapiens) (P19793 whole entry, looked up, the tested form may be a part): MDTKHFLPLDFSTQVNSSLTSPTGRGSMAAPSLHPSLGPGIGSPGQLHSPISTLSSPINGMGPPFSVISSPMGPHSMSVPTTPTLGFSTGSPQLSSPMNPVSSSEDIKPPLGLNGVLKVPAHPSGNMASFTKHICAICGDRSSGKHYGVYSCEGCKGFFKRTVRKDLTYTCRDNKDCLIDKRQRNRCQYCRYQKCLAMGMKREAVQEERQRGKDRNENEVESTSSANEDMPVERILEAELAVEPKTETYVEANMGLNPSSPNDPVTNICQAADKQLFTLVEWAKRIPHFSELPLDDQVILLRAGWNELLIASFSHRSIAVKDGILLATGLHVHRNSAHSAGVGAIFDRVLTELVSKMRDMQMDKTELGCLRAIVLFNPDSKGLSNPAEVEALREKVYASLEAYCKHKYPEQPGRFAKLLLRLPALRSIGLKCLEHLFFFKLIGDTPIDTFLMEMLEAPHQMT
# Summary of the method: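 Gain in fluorescence, fitted relative to DMSO, reflects Nurr1–RXRα association in HEK293T cells after 24 h dosing. Bait and prey are each linked to a reporter-protein fragment that reassembles on interaction.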
# [7] = biological target: Peroxisome proliferator-activated receptor gamma (Homo sapiens) (UniProt P37231); test: OT_PPARg_PPARgSRC1_0480: Odyssey Thera (OT) 8-hour Protein-Complementation Assay for Peroxisome Proliferator-activated Receptor Gamma / SRC-1 Co-activator (AID 2283387);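 further: nuclear to cytoplasmic split Venus YFP fluorescence ratio reporting PPARg SRC-1 interaction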
# Sequence of Peroxisome proliferator-activated receptor gamma (Homo sapiens) (P37231 whole entry, looked up, the tested form may be a part): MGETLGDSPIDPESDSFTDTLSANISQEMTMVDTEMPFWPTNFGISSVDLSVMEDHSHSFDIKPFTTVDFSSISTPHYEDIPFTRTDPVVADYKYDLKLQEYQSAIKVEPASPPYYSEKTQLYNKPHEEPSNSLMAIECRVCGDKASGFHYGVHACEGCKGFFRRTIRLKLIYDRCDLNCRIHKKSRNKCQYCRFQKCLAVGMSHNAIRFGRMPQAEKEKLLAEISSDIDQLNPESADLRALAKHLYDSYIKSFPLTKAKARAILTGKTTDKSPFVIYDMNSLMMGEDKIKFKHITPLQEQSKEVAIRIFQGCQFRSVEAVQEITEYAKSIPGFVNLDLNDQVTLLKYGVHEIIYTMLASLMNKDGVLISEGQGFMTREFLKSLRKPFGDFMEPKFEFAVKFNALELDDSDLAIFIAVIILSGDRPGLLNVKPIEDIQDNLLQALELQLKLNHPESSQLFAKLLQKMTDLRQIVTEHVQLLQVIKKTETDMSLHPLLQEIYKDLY
# Summary of the method: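 Split-YFP (IFP1/IFP2) PPARg/SRC-1 reporter, HEK293T, 37 °C, 5% CO2; 8 h compound; formaldehyde fix + Draq5; high-content imaging, N/C ratio, ≥350 cells/image, positive direction vs DMSO.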
# [8] = biological target: Peroxisome proliferator-activated receptor gamma (Homo sapiens) (UniProt P37231); test: OT_PPARg_PPARgSRC1_1440: Odyssey Thera (OT) 24-hour Protein-Complementation Assay for Peroxisome Proliferator-activated Receptor Gamma/ SRC-1 Co-activator (AID 2283388);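 further: nuclear to cytoplasmic ratio of reconstituted Venus YFP fluorescence in fixed imaged cells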
# Summary of the method: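 Transient HEK293T, YFP fragments 1-158/159-239 (mutant IFP1/IFP2) fused to PPARg/SRC-1; 24 h dosing; fix 4% formaldehyde, Draq5; Opera imaging 488/635 nm; N/C ratio, gain vs DMSO.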
# [9] = biological target: guinea pig Sigma Receptor, Non-selective Binding, SIGMAR1 (gene 100135589) (UniProt Q60492); test: NVS_OR_gSIGMA_NonSelective: NovaScreen (NVS) Nuclear Receptor Binding Assay for guinea pig Sigma Receptor, Non-selective Binding (AID 2283367)
# Summary of the method: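 Guinea pig brain membrane sigma sites were labelled with a radioligand, and bound radioactivity was counted after filtration 1 h post-dose. Compounds were screened at 25 uM in duplicate, then retested as concentration series when active.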
# [10] = biological target: human Adenosine Transporter (Adot), SLC29A1 (gene 2030) (UniProt Q99808); test: NVS_TR_hAdoT: NovaScreen (NVS) Transporter Assay for human Adenosine Transporter (Adot) (AID 2283368)
# Sequence of human Adenosine Transporter (Adot), SLC29A1 (gene 2030) (Q99808 whole entry, looked up): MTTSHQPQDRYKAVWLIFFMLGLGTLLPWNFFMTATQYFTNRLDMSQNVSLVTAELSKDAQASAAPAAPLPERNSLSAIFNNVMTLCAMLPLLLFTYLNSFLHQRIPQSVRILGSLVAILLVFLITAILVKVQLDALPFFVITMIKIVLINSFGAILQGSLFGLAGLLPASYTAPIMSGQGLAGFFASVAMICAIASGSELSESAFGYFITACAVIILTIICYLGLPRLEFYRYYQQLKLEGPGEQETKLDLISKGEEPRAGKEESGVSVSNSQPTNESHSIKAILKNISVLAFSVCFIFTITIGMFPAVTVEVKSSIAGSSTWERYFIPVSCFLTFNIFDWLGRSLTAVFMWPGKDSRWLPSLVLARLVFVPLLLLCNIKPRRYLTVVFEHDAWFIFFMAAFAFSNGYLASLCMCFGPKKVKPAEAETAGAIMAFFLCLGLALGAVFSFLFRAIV
# Summary of the method: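 Binding displacement on U937 extracted protein, read 1 h post-dose by filtration and scintillation counting. Primary duplicate test at 25 uM, then singleton concentration series with 50 uM top; DMSO baseline.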
# [11] = system: guinea pig Dopamine Transporter (DAT), gene 100714898; test: NVS_TR_gDAT: NovaScreen (NVS) Transporter Assay for guinea pig Dopamine Transporter (DAT) (AID 2283369);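 further: active compounds lower bound radioligand signal relative to DMSO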
# Summary of the method: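 Test chemicals were incubated 2 h with guinea pig striatal membranes and a radioligand; bound label was separated by filtration and counted. Screening ran at 25 uM, followed by concentration-response testing to a 50 uM maximum.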
# [12] = biological target: human Dopamine Transporter (DAT), SLC6A3 (gene 6531) (UniProt Q01959); test: NVS_TR_hDAT: NovaScreen (NVS) Transporter Assay for human Dopamine Transporter (DAT) (AID 2283374);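 further: activity means loss of bound radioligand signal relative to DMSO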
# Summary of the method: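 Duplicate single-point screening at 25 uM preceded concentration-series follow-up of actives. Binding was measured by competitive displacement of a radioligand from DAT protein, filter-counted by scintillation 1 h after dosing. Decrease relative to DMSO taken as activity.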
# [13] = biological target: rat Serotonin Transporter (SERT), Slc6a4 (gene 25553) (UniProt P31652); test: NVS_TR_rSERT: NovaScreen (NVS) Transporter Assay for rat Serotonin Transporter (SERT) (AID 2283375)
# Summary of the method: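 Steps: rat forebrain membranes dosed with chemical (25 uM duplicate primary; concentration series for actives); 1 h incubation; labelled ligand bound, filtered, counted by scintillation. Activity scored as signal loss vs DMSO.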
# [14] = biological target: human Norepinephrine Transporter (NET), SLC6A2 (gene 6530) (UniProt P23975); test: NVS_TR_hNET: NovaScreen (NVS) Transporter Assay for human Norepinephrine Transporter (NET) (AID 2283377);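 further: cell-free membrane protein extracted from CHO cells expressing human NET; displacement of radioligand from human NET seen as loss of scintillation signal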
# Summary of the method: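 Single-concentration duplicate screen at 25 uM, then concentration-response for actives; displacement of specific radioligand from human NET in CHO membrane extracts, filter-based scintillation detection at 1 h relative to DMSO.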
# [15] = biological target: Retinoic acid receptor RXR-alpha (Homo sapiens) (UniProt P19793); test: OT_NURR1_NURR1RXRa_0480: Odyssey Thera (OT) 8-hour HEK293T Protein Complementation Assay for Nurr1/retinoid X receptor (RXR) (AID 2283385)
# Summary of the method: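 Interaction of Nurr1 with RXRα read as reconstituted reporter fluorescence in a HEK293T fragment-complementation system, 8 h post-treatment; increase over DMSO baseline analysed.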
# [16] = CEETOX_H295R_11DCORT: CeeTox H295R High-throughput Steroidogenesis Assay for 11-Deoxycortisol (11DCORT) (AID 2283432; active means hit-call score of the fitted dose curve at least 0.9, where 1 is the maximum; inactive means score below 0.9;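 on AC50: human adrenal H295R cells prestimulated with 10 µM forskolin for 48 h; 11-deoxycortisol secreted into the medium measured by LC-MS/MS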); conditions: actives raise or lower the signal
# Summary of the method: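 Steroidogenesis in human H295R cells: 48 h chemical exposure after forskolin priming, 11-deoxycortisol measured by LC-MS/MS.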
# [17] = biological target: Agonist Androgen Response Element (ARE), AR (gene 367) (UniProt P10275); test: OT_AR_ARELUC_AG_1440: Odyssey Thera (OT) 24-hour CHO-K1 Luciferase Assay for Agonist Androgen Response Element (ARE) (AID 2283379)
# Sequence of Agonist Androgen Response Element (ARE), AR (gene 367) (P10275 whole entry, looked up): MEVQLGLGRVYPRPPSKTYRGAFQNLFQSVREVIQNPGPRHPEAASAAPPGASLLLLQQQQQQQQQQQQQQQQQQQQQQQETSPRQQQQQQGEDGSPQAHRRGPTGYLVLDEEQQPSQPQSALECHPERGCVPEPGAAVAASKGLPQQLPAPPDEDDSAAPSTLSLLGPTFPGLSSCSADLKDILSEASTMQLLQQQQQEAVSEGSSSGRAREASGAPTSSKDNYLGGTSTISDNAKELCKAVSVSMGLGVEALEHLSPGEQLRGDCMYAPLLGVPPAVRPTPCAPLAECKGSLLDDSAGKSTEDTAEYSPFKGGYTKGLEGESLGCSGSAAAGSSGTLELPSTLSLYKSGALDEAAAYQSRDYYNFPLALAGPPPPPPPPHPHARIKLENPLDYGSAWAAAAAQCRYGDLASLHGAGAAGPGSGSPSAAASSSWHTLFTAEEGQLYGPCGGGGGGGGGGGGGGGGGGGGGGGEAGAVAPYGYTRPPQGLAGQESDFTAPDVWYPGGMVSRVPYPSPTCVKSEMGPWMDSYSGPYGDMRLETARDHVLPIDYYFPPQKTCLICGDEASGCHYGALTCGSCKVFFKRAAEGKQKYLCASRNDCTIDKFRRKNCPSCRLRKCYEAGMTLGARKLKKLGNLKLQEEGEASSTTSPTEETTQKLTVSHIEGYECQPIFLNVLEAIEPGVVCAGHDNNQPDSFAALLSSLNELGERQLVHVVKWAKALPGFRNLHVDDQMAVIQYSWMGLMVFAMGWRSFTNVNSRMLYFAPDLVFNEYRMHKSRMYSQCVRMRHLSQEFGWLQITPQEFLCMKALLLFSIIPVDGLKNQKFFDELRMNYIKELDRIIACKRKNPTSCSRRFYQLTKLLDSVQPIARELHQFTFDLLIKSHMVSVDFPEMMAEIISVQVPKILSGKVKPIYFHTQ
# Summary of the method: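 Readout: luciferase bioluminescence from CHO-K1 ARE-luc cells, measured 24 h post-dosing; agonism = increased mean luminescence vs DMSO controls, fitted in positive direction.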
# [18] = biological target: Peroxisome proliferator-activated receptor gamma (Homo sapiens) (UniProt P37231); test: NVS_NR_hPPARg: NovaScreen (NVS) Nuclear Receptor Binding Assay for human Peroxisome Proliferator-activated Receptor gamma (PPARg) (AID 2283370)
# Summary of the method: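 Fluorescence polarization measures competitive binding to extracted PPARg in a cell-free format. Reading is taken at 2 h; activity is signal loss relative to DMSO. Screening at 25 uM in duplicate preceded confirmatory dose series.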
# [19] = biological target: mouse Estrogen Receptor alpha (Era), Esr1 (gene 13982) (UniProt P19785); test: NVS_NR_mERa: NovaScreen (NVS) Nuclear Receptor Binding Assay for mouse Estrogen Receptor alpha (Era) (AID 2283378);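 further: hit means loss of bound radioligand signal relative to DMSO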
# Sequence of mouse Estrogen Receptor alpha (Era), Esr1 (gene 13982) (P19785 whole entry, looked up): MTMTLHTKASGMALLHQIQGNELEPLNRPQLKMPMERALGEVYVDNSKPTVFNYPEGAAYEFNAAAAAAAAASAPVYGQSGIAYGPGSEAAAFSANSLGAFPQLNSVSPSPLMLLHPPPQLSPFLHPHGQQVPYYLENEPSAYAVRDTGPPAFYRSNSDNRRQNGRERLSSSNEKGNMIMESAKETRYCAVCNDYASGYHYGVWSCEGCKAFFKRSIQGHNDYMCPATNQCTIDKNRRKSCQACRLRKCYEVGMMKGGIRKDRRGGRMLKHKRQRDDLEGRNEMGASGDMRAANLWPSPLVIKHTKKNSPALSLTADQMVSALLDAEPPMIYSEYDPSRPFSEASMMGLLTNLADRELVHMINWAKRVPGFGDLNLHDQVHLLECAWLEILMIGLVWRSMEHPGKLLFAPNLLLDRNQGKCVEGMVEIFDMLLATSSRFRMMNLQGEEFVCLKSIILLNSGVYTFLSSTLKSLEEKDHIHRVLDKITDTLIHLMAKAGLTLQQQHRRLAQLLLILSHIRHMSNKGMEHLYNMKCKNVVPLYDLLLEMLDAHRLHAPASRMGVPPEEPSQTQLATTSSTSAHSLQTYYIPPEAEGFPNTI
# Summary of the method: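 Test chemicals competed against a specific radioligand for binding to cell-free mouse Era. Duplicate wells at 25 uM were read 18 hours later by filter-based radiodetection, with loss of signal against DMSO scored as activity.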
structure (smiles),measurement,setting,value
CCC(C)(C)C1CCC(OC)CC1 (centres undefined),outcome,[1],inactive
same,outcome,[2],inactive
same,outcome,[3],inactive
same,outcome,[4],inactive
same,outcome,[5],inactive
same,outcome,[6],inactive
same,outcome,[7],inactive
same,outcome,[8],inactive
O=C(c1ccc(OCCN2CCCCC2)cc1)c1c(-c2ccc(O)cc2)sc2cc(O)ccc12,AC50,[1],1.7 µM (active) and 3.59 µM (active) and 1.46 µM (active)
same,AC50,[9],4.67 µM (active)
same,AC50,[10],14.6 µM (active)
same,AC50,[11],2.14 µM (active)
same,AC50,[12],1.76 µM (active)
same,AC50,[13],9.25 µM (active)
same,AC50,[14],0.366 µM (active)
same,AC50,[15],11.9 µM (active)
same,outcome,[15],inactive
same,AC50,[6],11.9 µM (active) and 11.8 µM (active)
same,outcome,[6],inactive
same,outcome,[7],inactive
same,outcome,[8],inactive
same,outcome,[16],inactive
CCCCCCCCCCOC(=O)c1ccccc1C(=O)OCCCCCCCC,outcome,[1],inactive
same,outcome,[17],inactive
same,outcome,[2],inactive
same,outcome,[3],inactive
same,outcome,[4],inactive
same,outcome,[6],inactive
same,outcome,[7],inactive
same,outcome,[8],inactive
CCO[Si](CC)(OCC)OCC,outcome,[1],inactive
same,outcome,[17],inactive
same,outcome,[2],inactive
same,outcome,[3],inactive
same,outcome,[4],inactive
same,outcome,[6],inactive
CN(C)C(=O)Nc1ccccc1,outcome,[1],inactive
same,outcome,[2],inactive
same,outcome,[3],inactive
same,outcome,[4],inactive
same,outcome,[6],inactive
same,outcome,[7],inactive
same,outcome,[8],inactive
[Cl][Dy]([Cl])[Cl],AC50,[11],17.4 µM (active)
CCCCCCCCCCCCS,outcome,[1],inactive
same,outcome,[18],inactive
same,outcome,[2],inactive
same,outcome,[3],inactive
same,outcome,[4],inactive
same,AC50,[15],77.6 µM (active)
same,AC50,[6],93.7 µM (active)
same,outcome,[7],inactive
same,outcome,[8],inactive
CCCCCC1CCC(=O)O1 (centres undefined),outcome,[1],inactive
same,outcome,[18],inactive
same,outcome,[2],inactive
same,outcome,[3],inactive
same,outcome,[4],inactive
same,outcome,[6],inactive
same,outcome,[7],inactive
same,outcome,[8],inactive
CCCCCCCCCCCCOCCOS(=O)(=O)O,AC50,[1],25 µM (active)
same,AC50,[19],29.4 µM (active)
same,AC50,[3],10 µM (active)
same,AC50,[4],11 µM (active)
same,outcome,[7],inactive
same,outcome,[8],inactive
CCCCCCCCCCCCN1CCOCC1,outcome,[1],inactive
same,outcome,[18],inactive
same,outcome,[2],inactive
same,outcome,[3],inactive
same,outcome,[4],inactive
same,AC50,[15],73.6 µM (active)
same,AC50,[6],80.4 µM (active)
same,outcome,[7],inactive
same,outcome,[8],inactive
same,AC50,[16],0.559 µM (active)
CCC(C)(CCCC(C)C)OC(C)=O (centres undefined),outcome,[1],inactive
same,outcome,[2],inactive
same,outcome,[3],inactive
same,outcome,[4],inactive
same,outcome,[5],inactive
same,outcome,[7],inactive
same,outcome,[8],inactive
CCCCCCOc1ccc(O)cc1,outcome,[1],inactive
same,outcome,[18],inactive
same,AC50,[19],0.174 µM (active)
same,outcome,[17],inactive
same,AC50,[2],12 µM (active)
same,AC50,[3],88.9 µM (active)
same,AC50,[4],69.5 µM (active)
same,outcome,[6],inactive
same,outcome,[7],inactive
same,outcome,[8],inactive
